# Pf growth 48h = Primary qHTS for delayed death inhibitors of the malarial parasite plastid, 48 hour incubation. AID 504832, 2011. Potency, µM (doses to about 28.7 µM), without a hit: top-dose activity change, negative = inhibition, hits mostly inhibitors. P. falciparum luciferase growth in erythrocytes, 48 h. 310,000 compounds, 5.9% hits; note: potency is the fitted concentration of half-maximal effect
#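 First compound was added to culture medium, then infected red cells at 0.1% parasitemia and 2% hematocrit (final). After incubation at 37 C under 5% CO2, luciferase detection reagent was dispensed and light output recorded.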
# HCMV antiviral = qHTS Assay for inhibitors of the human cytomegalovirus (HCMV); HFF cells, HCMV-luciferase reporter, 72 h; active compounds read low; activity change, negative = inhibition, % at 57.5 µM; 410,000 compounds, 4.5% hits; AID 1259415, 2018; in the data active = activity change below about -60%; inconclusive = no clear call, values can overlap the other calls; inactive = above about -39%
#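 Cell-based, HFFs, 1000 cells/well, 16 h 37C; cpds in DMSO + HCMV-luc, MOI 1 PFU/cell; 72 h 37C; OneGlo luminescence after 5 min RT; norm. to buffer vs Salinomycin 10uM.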
# HCV inhibitor = qHTS Assay for Inhibitors of Hepatitis C Virus (HCV); Potency, µM (series often up to 41.8 µM), for the others: top-dose activity change, negative = inhibition, usual class: inhibitors; 340,000 compounds, 3.4% hits; AID 651820, 2012; Huh7.5.1 HCVcc-Cre infection, luciferase reporter, 44 h; note: potency is the fitted concentration of half-maximal effect
#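 Infectious HCV cell culture screen: compound-treated cells (1,000/well, pre-plated 4 h) are infected with HCVcc-Cre at roughly 0.5 moi and grown 44 h. Infection is quantified by luciferase signal after 15 min substrate incubation at room temperature.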
# Pf growth 96h = Primary qHTS for delayed death inhibitors of the malarial parasite plastid, 96 hour incubation; P. falciparum luciferase reporter growth, 96 h; Potency, µM (titrated, usually from 28.7 µM), inactives show at the highest dose activity change, negative = inhibition, usual class: inhibitors; 320,000 compounds, 6.9% hits; AID 504834, 2011; note: potency is the fitted concentration of half-maximal effect
#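 P. falciparum expressing integrated firefly luciferase, in erythrocytes at 2% hematocrit, 0.05% parasitemia, incubated with compounds 96 h at 37 C, 5% CO2. Growth inhibition read as loss of luminescence; two-generation exposure targets delayed-death apicoplast inhibitors.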
# An asterisk follows results filed as active; i = inactive; ? = inconclusive; . = no result shown; ! = repeats disagree; [ ] = remark or other dose. Compounds with a hit are over-represented: about 13% of the library has one in this group of screens. Unless noted, calls come from the whole dose curve; as a rule, active = well fitted inhibition curve with a large enough effect; inconclusive = small, poorly fitted or top-dose-only effect, or another doubt; inactive = no such curve, though single readings can be large or run the other way. % is set by controls: 0 for no effect and ±100 for the full control effect.
SMILES,Pf growth 48h,HCMV antiviral,HCV inhibitor,Pf growth 96h
COC(=O)c1ccc(NC(=O)CCNS(=O)(=O)c2cccc3nsnc23)cc1,.,0.3,.,.
CCN(CC)CCNc1cc(C)nc2c1C(=O)C(=O)C=C2N1CCCCC1,?,-98.0*,?,29.1%
COc1ccc(OC)c(CC2C(=O)Nc3ccc(Br)cc32)c1 (centres undefined),.,-90.2*,.,.
OCc1cn(-c2ccccc2)nc1-c1ccc2c(c1)OCCO2,195.4%,80.8,11.2µM*,84.1%
Cc1ccc(NC(=O)c2c(C)nc3sc(C(=O)Nc4ccc(F)cc4)c(N)c3c2-c2ccc(C)o2)c(C)c1,.,11.9,.,.
S=C(Nc1ccccc1)N1CCN(C/C=C/c2ccccc2)CC1,-11.4%,-19.3,?,5.1%
O=C(c1cccnc1)N1CCN(C/C=C/c2ccccc2)CC1,12.7%,25.6,-2.7%,32.6%
COC(=O)C1=C(c2cc3ccccc3o2)C[C@@H]2CC[C@H]1N2C(=O)N1CCCC1,.,-60.2*,?,.
CCCCN(CC)C(=O)CSc1nc2n[nH]c(C)c2c(=N)n1-c1cccc(Cl)c1,.,-10.0,.,.
Cc1cccc(C)c1OCCSc1nc2ccccc2n1CC(=O)O,29.7%,27.5,14.0%,11.7µM*
COc1ccc(-c2cc(C(=O)N3CCN(c4ccccc4O)CC3)c3ccccc3n2)cc1,?,22.9,?,-114.3%
COc1cc([C@@H]2c3cc4c(cc3[C@@H](OC)[C@H]3COC(=O)[C@H]23)OCO4)cc(OC)c1O,10.4µM*,?,15.4%,11.7µM*
O=C(NCc1ccncc1)c1nc(-c2ccc(C(F)(F)F)cc2)no1,12.9%,-79.1*,?,i
COC(=O)C1=CN(C2CC2)C=C(C(=O)OC)C1c1ccccc1OC,11.7µM*,-10.4,?,-11.8%
COc1cccc(/C=N/Nc2cc(N3CCOCC3)ncn2)c1O,0.928µM*,-99.2*,?,134.6%
COc1ccc(NS(=O)(=O)c2ccc3c(c2)NC(=O)CCS3)c(OC)c1,.,5.0,.,.
COc1ccc(NC(=O)c2sc3nc(N4CCOCC4)c4c(c3c2N)CC(C)(C)OC4)c(OC)c1,?,-1.4,-25.0%,1.65µM*
COc1ccc(NS(=O)(=O)c2ccc3c(c2)NC(=O)CCS3)cc1Cl,-26.4%,0.0,5.8%,5.86µM*
O=Nc1c(-c2ccccc2)cc2ccccn12,4.65µM*,?,-24.4%,9.28µM*
Cc1ccc(C)c(N2CCN(C(=O)C3CCCN(S(=O)(=O)c4ccc5c(c4)oc(=O)n5C)C3)CC2)c1 (centres undefined),.,-27.1,.,.
COc1ccc(CNC(=O)CN(c2ccccc2OC)S(=O)(=O)c2ccc(C)cc2)cc1,.,-31.1,.,.
CCc1ccc(Nc2n[n+](-c3ccccc3)c(-c3ccc(C(=O)O)cc3)s2)cc1,28.3%,11.3,3.5%,?
C[n+]1c(-c2ccccc2)sc2ccccc21,?,-21.9,-16.6%,-34.2%
O=C(c1cc([N+](=O)[O-])ccc1Cl)N1CCN(c2ccccn2)CC1,36.0%,44.4,-15.4%,?
Cc1cc(C)n(C(=O)CNC(=O)c2ccccc2Br)n1,12.7%,-29.3,2.5%,25.2%
SMILES,Pf growth 48h,HCMV antiviral,HCV inhibitor,Pf growth 96h
Cc1c(N=NC2=C(O)CC(C)(C)CC2=O)c(=O)n(-c2ccccc2)n1C,-20.7%,-3.1,6.4%,2.08µM*
CCOc1ccccc1N(CC(=O)NCCSc1ccccn1)S(=O)(=O)c1ccccc1,14.7µM*,?,1.9%,?
O=C(Nc1nc2cc3c(cc2s1)OCCO3)c1cccs1,14.5%,-16.4,11.2µM*,13.8%
CCOC(=O)c1ccc(COc2ccc(C(C)C)cc2)o1,214.7%,25.4,4.0%,5.4%
CN(C)S(=O)(=O)c1cccc(C(=O)Nc2ccccc2)c1,31.4%,15.2,-28.1%,19.9%
CCOC(=O)c1ccc2c(c1)C1C=CCC1C(C(=O)OCC)N2 (centres undefined),11.7µM*,11.5,?,3.0%
CCOc1ccc(N2CC(c3nc4ccccc4n3CCCOc3ccccc3)CC2=O)cc1 (centres undefined),.,-37.9,.,.
Cc1ccc(C)c2[nH]c(=O)c(C(c3nnnn3CCc3ccccc3)N3CCOCC3)cc12 (centres undefined),?,-0.9,10.3%,45.6%
Cn1c(-n2cccc2)c(-c2c(-c3ccccc3)[nH]c3c2c(=O)n(C)c(=O)n3C)c(=O)n(C)c1=O,.,-0.1,.,.
CCOc1ccccc1N1CCN(C(=S)NCc2ccccc2)CC1,?,-88.0*,12.7%,-11.6%
CCCCn1c(NC(=O)c2ccco2)c(S(=O)(=O)c2ccc(C)cc2)c2nc3ccccc3nc21,?,1.3,-3.8%,?
Cc1ccccc1OCC(=O)Nc1nnc(SCc2cc(=O)n3cc(Cl)ccc3n2)s1,.,-30.2,.,.
O=C1CSc2ccc(S(=O)(=O)N3CCN(c4ccccc4F)CC3)cc2N1,?,-76.1*,?,13.1µM*
CC[C@@H](C)[C@H](NC(=O)OCc1ccccc1)c1nnc([C@@H](NC(=O)OCc2ccccc2)[C@@H](C)CC)o1,10.4µM*,9.4,?,10.4µM*
Cc1ccc(S(=O)(=O)N2CCN(C(=O)c3cc(C4CC4)nc4c3cnn4C(C)C)CC2)cc1,13.1µM*,-19.0,?,2.62µM*
COc1cccc(-c2nc(SCC(=O)Nc3ccc4c(c3)OCCO4)c(-c3ccc(C)cc3)[nH]2)c1,.,-26.8,.,.
Cc1cccc(NC(=O)c2ccc(COc3ccc(Cl)cc3Cl)o2)n1,.,28.3,?,-27.2%
O=C(CN1C(=O)COc2ccc(S(=O)(=O)N3CCOCC3)cc21)N1CCN(c2ccc(F)cc2)CC1,.,10.9,.,.
O=C(Nc1nnc(SCCC2OCCO2)s1)C1CC(=O)N(c2ccc(F)cc2)C1 (centres undefined),?,-20.5,16.2%,10.4µM*
COc1ccc(/C=N/NC(=O)c2ccccc2OCc2ccccc2)c(OC)c1,?,?,12.6µM*,11.3%
Cc1ccc(NC(=O)c2ccc3ncsc3c2)cc1S(=O)(=O)N(C)C,121.2%,133.5,.,244.8%
CC1=C(C(=O)N2CCCCCC2)CC(CC(=O)NCCCCc2ccccc2)C(=O)N1CCC1=CCCCC1 (centres undefined),.,8.7,.,.
CCc1ccc(NC(=O)Nc2nnc(N(C)C3CCCCC3)s2)cc1,.,15.6,.,.
C=CC[C@@H](CC(=O)N(CCO)Cc1ccccc1)C(=O)N[C@H](COC(=O)[C@@H](CC=C)CC(=O)OC(C)(C)C)C(C)(C)C,.,9.4,?,.
N=c1c2c(n(Cc3ccc(F)cc3)c3c1CCC3)CCCC2,?,-99.6*,-25.3%,14.9%
SMILES,Pf growth 48h,HCMV antiviral,HCV inhibitor,Pf growth 96h
COc1cccc(NC(=O)Nc2cnccn2)c1,88.3%,-69.3*,-11.5%,44.9%
CCCC(=O)C1=C(O)C(C(=O)OC)C(C)(C)CC1=Nc1ccc(C)cc1 (centres undefined),5.22µM*,-21.2,-29.5%,18.9%
CC(C)n1ncc2c(C(=O)N3CCN(S(=O)(=O)c4cccc(F)c4)CC3)cc(C3CC3)nc21,.,-16.8,.,.
COc1cc([C@@H]2c3cc4c(cc3[C@@H](NC3CCN(Cc5ccccc5)CC3)[C@H]3COC(=O)[C@H]23)OCO4)cc(OC)c1O,0.738µM*,.,.,0.165µM*
Cc1nn(-c2ccccc2)nc1-c1nnc(-c2ccc(C(F)(F)F)cc2)o1,0.262µM*,-2.9,12.0%,?
Cc1oc2ncn(CC(C)C)c(=O)c2c1C(=O)NCCCN1CCCCC1,.,-8.9,.,.
